Drawing on PubChem BioAssay (NCI), this text covers growth for 13 compounds.

Each structure is given as a SMILES string. Compounds without any hit were thinned out: in the full panel of roughly 83,000, 20% have a hit.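 Values shown are percent growth following 48 h exposure of cells in 96-well plates to a single concentration of compound; below 10 was considered active.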 Unmarked numbers belong to inactive results. The source made the active and inactive calls.

Common to all, as to test: NCI-60 one-dose screen, 48 h (100 = growth as untreated, 0 = no growth, -100 = all killed)
What all share (details): 10 µM unless noted

The subject of experiment [1] is SK-MEL-2 melanoma.
For experiment [2], the system named is EKVX NSCLC.
The test system of experiment [3] is SN12C renal.
For experiment [4], the system named is UO-31 renal.
Experiment [5] has as its system TK-10 renal.
The test system of experiment [6] is ACHN renal.
The subject of experiment [7] is CAKI-1 renal.
Experiment [8] has as its system A498 renal.
For experiment [9], the system named is CCRF-CEM leukemia.
Experiment [10] concerns MOLT-4 leukemia.

With `O=C(CSc1nc2ccccc2c(=O)[nH]1)NCCN1CCCCC1`, the growth in experiment [1] was 92.5%; in [2] it was 93.7%; in [3], 96.4%; in experiment [4], 78.6%; in [5], 94.9%; in experiment [6], 103%. The growth was 82.4% in experiment [7], 105% in experiment [8], 98.5% in [9] and 103% in experiment [10].

Turning to `Cc1cccc(-c2nc(Nc3ccc(C)c(S(N)(=O)=O)c3)c3ccccc3n2)c1`, the growth in [1] was 52.2%; in [2], 22.7%; in experiment [3], 29.8%; in [4], 25.2%; in experiment [5], 60.1%; in experiment [6] it was 15.3%. Moreover, the growth in experiment [7] is 24%; in experiment [8] it was 52.8%; in experiment [9], 17.7%; in experiment [10], 16.8%.

Regarding `CC1CN(c2oc(-c3ccc([N+](=O)[O-])cc3)nc2C#N)CC(C)O1` (stereo not given), the growth was 103% in experiment [1]; 95.2% in [2]; 91.5% in experiment [3]; 81.7% in [4]; 109% in experiment [5]; 108% in experiment [6]. For the same compound, the growth in [7] is 98.2%; in [8] it was 97.2%; in [9], 100%; in [10], 99.8%.

Regarding `C=C1CCC2C3(C)COC(c4ccc(F)cc4)OC3CCC2(C)C1C/C=C1/C(=O)OCC1O` (stereo not given), the growth in experiment [1] was -63.2% (active); in [2], 5.53% (active); in experiment [3], -11.3% (active); in experiment [4] it was -90.6% (active); in experiment [5], -35.8% (active); in experiment [6], -97.6% (active). The growth is -5.17% (active) in experiment [7], 89.6% in [8], 11.4% in [9] and 8.65% (active) in [10].

For `O=C1CCCc2cc(OCC(=O)N3CCCCC3)ccc2N1`, the growth in experiment [1] was 111%; in experiment [2] it was 104%; in experiment [3], 114%; in [4], 92.9%; in experiment [5], 104%; in experiment [6] it was 107%. For the same compound, the growth in experiment [7] was 96.7%; in experiment [8], 114%; in experiment [9] it was 98.4%; in [10], 102%.

With `C=C1CC[C@@H]2[C@]3(C)COC(c4cn[nH]c4-c4ccccc4)O[C@@H]3CC[C@@]2(C)[C@@H]1C/C=C1/C(=O)OCC1O` (stereo not given in full), the growth in experiment [1] is 73.8%; in experiment [2], -45.2% (active); in experiment [3], 21.9%; in [4], -0.824% (active); in [5] it was -8.55% (active); in experiment [6], 11%. In addition, the growth in experiment [7] is 11.4%; in experiment [8] it was 137%; in [9], 2.72% (active); in experiment [10], 4.6% (active).

On to `COc1cc(-c2ccc(/C=N/NC(=O)c3[nH]c4ccc(Br)cc4c3-c3ccccc3)o2)cc(OC)c1OC`, for which the growth in experiment [1] was 107%; in [2] it was 65.7%; in experiment [3], 96.3%; in experiment [4], 102%; in experiment [5], 112%; in experiment [6] it was 76%. Further, the growth was 74.5% in [7], 134% in [8], 69.5% in experiment [9] and 77.3% in [10].

Turning to `c1ccc(-c2csc(Nc3cccc(Nc4nc(-c5ccccc5)cs4)c3)n2)cc1`, the growth in [1] was 64.9%; in experiment [2], 37.7%; in [3], 43.4%; in experiment [4], 32.3%; in [5], 68.6%; in [6], 36.2%. Moreover, the growth in experiment [7] was 34.9%; in experiment [8], 85.5%; in experiment [9], 38.6%; in experiment [10], 13.7%.

With `COc1cc2oc(-c3cccc(NC(=O)[C@H](Cc4ccccc4)NC(=O)OC(C)(C)C)c3)cc(=O)c2c(OC)c1OC`, the growth in [1] was 20.9%; in experiment [2], 55.9%; in experiment [3], 32%; in [4], 18.2%; in [5], 45.2%; in experiment [6] it was 18.1%. Moreover, the growth in experiment [7] is 31.7%; in [8], 77.9%; in [9] it was 32%; in experiment [10], 9.42% (active).

With `CCOC(=O)C1=C(N)N(c2ccccc2)C2=C(C(=O)CC(C)(C)C2)C1c1ccccc1Cl` (stereo not given), the growth in experiment [1] is 57.7%; in [2] it was 74.6%; in experiment [3], 75%; in [4], 55.3%; in experiment [5], 100%; in experiment [6], 69.2%. For the same compound, the growth in experiment [7] is 46.7%; in [8], 99.4%; in experiment [9] it was 48.4%; in experiment [10], 25.8%.

Take `Cc1ccc(S(=O)(=O)c2nc(S(=O)(=O)c3ccc(C)cc3)c(N3CCC(O)CC3)s2)cc1`: the growth in [1] is 66.6%; in [2], 63.1%; in experiment [3], 74%; in experiment [4], 73.7%; in experiment [5], 129%; in experiment [6] it was 97.8%. For the same compound, the growth in experiment [7] is 69.2%; in experiment [8], 86.1%; in [9], 23.8%; in experiment [10], 38%.

`COc1ccc(C2CC(c3ccc(S(=O)(=O)NCCNc4nc(Nc5ccc(F)cc5)nc(N(C)C)n4)cc3)=Nc3c(N)nc(N)nc3N2)cc1` (stereo not given): the growth in [1] is 107%; in experiment [2], 87.9%; in [3], 81.1%; in experiment [4], 86.2%; in experiment [5] it was 107%; in experiment [6], 92.7%. Besides, the growth in [7] was 88.1%; in experiment [8] it was 93.6%; in experiment [9] it was 36.2%; in [10] it was 20.6%.

On to `CC(=O)Nc1cccc(Nc2nc(N[C@H]3CCCc4ccccc43)c3ccccc3n2)c1`, for which the growth in [1] is 123%; in experiment [2], 98.7%; in experiment [3], 103%; in experiment [4] it was 91.8%; in experiment [5], 99.1%; in experiment [6], 102%. The growth in [7] is 89.5%; in experiment [8], 105%; in [9], 103%; in experiment [10], 100%.
